Results taken from PubChem BioAssay AID720597 (Broad Institute, 2013).
Potency and affinity values are given separately. The source made the active and inactive calls.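 Rule for the calls: active = fitted half-maximal dose no more than twice the top valid tested dose, for compounds that lower signal; inconclusive = fit invalid, or curve flat with activity between -70 and -30; inactive = potency past limit, curve flat within ±30, or signal increasing.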

Molecular target: NAD-dependent protein deacylase sirtuin-5, mitochondrial (Homo sapiens) (UniProt Q9NXA8)
Experiment: SIRT5 deacylase inhibitors, dose response, biochemical, fluorescence imaging, cherry-pick, set 6 (AID 720597);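 note: lower AMC signal can also come from blocking the trypsin step; 0% = median of neutral control wells and -100% = median of positive control wells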
Settings: Purified SirT5, succinyl-peptide-AMC/trypsin fluorescence; series mostly up to 15 µM; activity change, negative = inhibition: at the top concentration

Chain of NAD-dependent protein deacylase sirtuin-5, mitochondrial (Homo sapiens) (Q9NXA8 whole entry, looked up): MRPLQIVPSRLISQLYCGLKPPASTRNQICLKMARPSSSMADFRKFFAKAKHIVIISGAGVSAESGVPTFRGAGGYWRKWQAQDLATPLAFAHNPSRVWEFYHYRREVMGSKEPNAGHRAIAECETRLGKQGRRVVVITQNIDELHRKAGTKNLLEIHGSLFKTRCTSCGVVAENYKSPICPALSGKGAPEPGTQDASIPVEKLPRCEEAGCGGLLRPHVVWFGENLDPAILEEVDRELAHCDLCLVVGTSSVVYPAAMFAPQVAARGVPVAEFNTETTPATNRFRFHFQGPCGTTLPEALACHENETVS

SMILES	activity change, negative = inhibition
NC(=O)NCC#Cc1ccc2c(c1)[C@]1(C(=O)N2)[C@H](c2ccccc2OCCO)N2[C@H](c3ccccc3)[C@H](c3ccccc3)OC(=O)[C@H]2[C@@H]1C(=O)N1CCN(c2ncccn2)CC1	-16.3% (inactive)
COc1ccc(S(=O)(=O)N(C)C[C@@H]2Oc3ccc(NC(=O)CCC(F)(F)F)cc3C(=O)N([C@H](C)CO)C[C@H]2C)cc1	4.64% (inactive)
O=C(NCC1CCCCC1)[C@H]1[C@H](CO)[C@H]2Cn3c(cccc3=O)[C@@H]1N2CCc1ccccc1	-24.3% (inactive)
Cc1ccc(S(=O)(=O)N(C)C[C@@H]2OCCCC[C@H](C)Oc3ccc(NS(=O)(=O)c4ccc(Cl)cc4)cc3C(=O)N([C@H](C)CO)C[C@@H]2C)cc1	-16.7% (inactive)
COc1cccc(S(=O)(=O)N(C)C[C@@H]2Oc3cc(C4=CCCCC4)ccc3S(=O)(=O)N([C@@H](C)CO)C[C@@H]2C)c1	-2.52% (inactive)
Cc1ccc(S(=O)(=O)N(C)C[C@H]2OCCCC[C@H](C)Oc3ccc(NS(=O)(=O)c4ccccc4)cc3C(=O)N([C@@H](C)CO)C[C@@H]2C)cc1	-9.79% (inactive)
CS(=O)(=O)N1[C@@H](CO)[C@@H](c2ccccc2)C12CN(C(=O)c1ccccc1F)C2	-6.8% (inactive)
O=C(NCC[C@H]1CC[C@H](NC(=O)C2CC2)[C@@H](CO)O1)c1cc(Cl)cc(Cl)c1	29% (inactive)
CC(C)NC(=O)NCC[C@H]1CC[C@@H](NS(=O)(=O)c2ccc(-c3ccccc3)cc2)[C@H](CO)O1	-21.9% (inactive)
C[C@H]1CN([C@@H](C)CO)S(=O)(=O)c2ccc(C#CC3CC3)cc2O[C@H]1CN(C)Cc1ccccc1F	2.45% (inactive)
CCCC#Cc1ccc([C@H]2[C@H](CO)N3CCCCN(S(=O)(=O)Cc4ccccc4)C[C@@H]23)cc1	-4.67% (inactive)
C[C@@H]1CN([C@@H](C)CO)C(=O)c2cc(-c3cccnc3)cnc2O[C@H]1CN(C)C(=O)Nc1ccc2c(c1)OCO2	19.3% (inactive)
Cc1ccc(S(=O)(=O)N(C)C[C@@H]2OCc3ccccc3-c3c(n(C)c4ccccc34)C(=O)N([C@H](C)CO)C[C@@H]2C)cc1	-22% [at 16 µM] (inactive)
CC(=O)N(C)C[C@H]1Oc2ncc(C3=CCCC3)cc2C(=O)N([C@H](C)CO)C[C@H]1C	-4.28% (inactive)
COc1ccc(C#Cc2ccc([C@H]3[C@H](CO)N4C(=O)CN(C(=O)c5cccnc5)C[C@@H]34)cc2)cc1	-11.8% (inactive)
C[C@H](CO)N1C[C@H](C)[C@@H](CN(C)C(=O)C2CCOCC2)Oc2ncc(-c3ccccc3)cc2C1=O	4.08% (inactive)
C[C@H](CO)N1C[C@H](C)[C@H](CN(C)S(=O)(=O)c2ccc(F)cc2)Oc2cc(C3=CCCCC3)ccc2S1(=O)=O	1.92% (inactive)
C[C@H]1CN([C@@H](C)CO)S(=O)(=O)c2ccc(/C=C/c3ccccc3)cc2O[C@@H]1CN(C)Cc1ccccc1	28.7% (inactive)
C[C@H](CO)N1C[C@H](C)[C@@H](CN(C)C(=O)NC2CCCCC2)Oc2cc(C#Cc3ccc(F)cc3)ccc2S1(=O)=O	-9.23% (inactive)
CO[C@H](CN(C)C(=O)c1ccc2c(c1)OCO2)[C@H](C)CN([C@H](C)CO)S(=O)(=O)c1ccccc1	-23.5% (inactive)
CCCC#Cc1ccc2c(c1)O[C@@H](CN(C)C(=O)c1ccccc1F)[C@@H](C)CN([C@H](C)CO)S2(=O)=O	17.7% (inactive)
C[C@@H]1CN([C@H](C)CO)C(=O)c2cc(NC(=O)c3ccncc3)ccc2O[C@@H]1CN(C)C(=O)Nc1ccc2c(c1)OCO2	-14.6% (inactive)
O=C(C[C@@H]1CC[C@@H]2[C@H](COC[C@@H](O)CN2Cc2ccc3c(c2)OCO3)O1)N1CCOCC1	-7.73% (inactive)
C[C@@H]1CN([C@@H](C)CO)C(=O)c2cc(NS(=O)(=O)c3ccc(Cl)cc3)ccc2O[C@@H](C)CCCCO[C@@H]1CN(C)Cc1ccc(C(F)(F)F)cc1	3.58% (inactive)
C[C@@H]1CN([C@@H](C)CO)C(=O)Cc2cc(NC(=O)Nc3ccccc3)ccc2O[C@H]1CN(C)S(=O)(=O)c1ccc(F)cc1	-30.5% (inactive)
CCN1[C@H](C(=O)NCc2ccccc2)[C@@H](CO)[C@@H]2Cn3c(ccc(-c4ccncc4)c3=O)[C@@H]21	-21.2% (inactive)
C[C@H]1CN([C@@H](C)CO)S(=O)(=O)c2ccc(C#CC3CC3)cc2O[C@@H]1CN(C)C(=O)Cc1ccncc1	-21% (inactive)
Cc1ccc(S(=O)(=O)Nc2ccc3c(c2)C(=O)N([C@H](C)CO)C[C@@H](C)[C@H](CN(C)Cc2ccc(Cl)c(Cl)c2)OCCCC[C@H](C)O3)cc1	0.114% (inactive)
C[C@@H]1CN([C@H](C)CO)C(=O)c2c(c3ccccc3n2C)-c2ccccc2CO[C@@H]1CN(C)S(=O)(=O)c1ccc(C(F)(F)F)cc1	5.77% (inactive)
